Bioassay records: PubChem, National Center for Advancing Translational Sciences (NCATS)
HT1080 IDH1KD tx: qHTS for induction of synthetic lethality in tumor cells producing 2HG: qHTS for the HT-1080-IDH1KD cell line | 2% of 360,000 active | AID 686971, 2013 | HT-1080 IDH1 knockdown viability, ATP luminescence, 48 h | Potency, µM (highest dose often 46.1 µM), for inactives: at the highest dose activity, negative = toxicity, actives largely listed as cytotoxic;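 also: potency is read from the fitted curve at half-maximal effect; 0% = DMSO wells and -100% = cell-free medium wells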
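Cytotoxicity counter-line: IDH1KD HT-1080, 48 h, CellTiter-Glo. Curves classed by r2, magnitude and activity.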
TDP1 cell CPT: qHTS for Inhibitors of human tyrosyl-DNA phosphodiesterase 1 (TDP1): qHTS in cells in presence of CPT | AID 686979, 2013 | 12% of 420,000 active | chicken DT40 Tdp1-/-;hTDP1 cells + 20 nM CPT, ATP luminescence, 48 h | Potency, µM (highest dose often 46.2 µM), without a hit: at the top dose activity change, negative = growth inhibition, hits mostly inhibitors; also: potency is read from the fitted curve at half-maximal effect; nearly all actives have a fitted effect of over 55% in size
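Chicken DT40 Tdp1-/- cells stably complemented with human TDP1 were seeded at 400 cells/well in medium containing 20 nM camptothecin, exposed to pin-transferred compounds, and grown at 37 °C for at least 48 hr. Viability was read as ATP luminescence.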
HT1080NT lethal: qHTS for induction of synthetic lethality in tumor cells producing 2HG: qHTS for the HT-1080-NT fibrosarcoma cell line; HT-1080-NT fibrosarcoma viability, CellTiter-Glo ATP luminescence, 48 h; Potency, µM (series often up to 46.1 µM), for inactives: at the top dose activity, negative = less viability, most hits filed as cytotoxic; 1.6% of 360,000 active; AID 686970, 2013;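 also: NT is the 2HG producing partner of a matched IDH1 knockdown line; potency is read from the fitted curve at half-maximal effect; 0% = DMSO-treated cells and -100% = media-only wells without cells; nearly all actives have a fitted effect of over 55% in size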
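Compounds were tested in concentration-response format on HT-1080-NT cells for 48 hours at 37 degrees C. Cell viability came from CellTiter-Glo luminescence; curves were classified by r2, response magnitude and activity.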
uPA generation: qHTS for Inhibitors of Cell Surface uPA Generation. cell surface uPA generation assay, qHTS. Potency, µM (top dose mostly 38.3 µM), inactives show at the top dose activity change, negative = inhibition, usual class: inhibitors. 0.31% of 330,000 active; active = well fitted inhibition curve with a large enough effect; inconclusive = small, poorly fitted or top-dose-only effect; inactive = no such curve, though single readings can be large or run the other way; tested in mouse RAW 264.7 cells; also: potency is read from the fitted curve at half-maximal effect; nearly all actives have a fitted effect of over 55% in size
IL-1B inflam inh: qHTS for Inhibitors of Inflammasome Signaling: IL-1-beta AlphaLISA Primary Screen; THP-1 LPS/ATP IL-1B secretion, AlphaLISA, 16 h; hits give low values; activity change, % at 57.5 µM; 4.7% of 360,000 active; AID 743279, 2014; in the data active = activity change below about -50%; inconclusive = mostly about -30% to -49%
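THP-1 cells pretreated 1 hr with compounds (up to 57.5 uM final), then stimulated with LPS (250 ng/mL final) plus ATP (1.25 mM final); secreted IL-1B measured by AlphaLISA after 16 hr, decreased signal indicating inhibition.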
DT40 TDP1 no CPT: qHTS for Inhibitors of human tyrosyl-DNA phosphodiesterase 1 (TDP1): qHTS in cells in absence of CPT; Potency, µM (highest dose often 46.2 µM), for the others: top-dose activity change, negative = growth inhibition, actives largely listed as inhibitors; 15% of 420,000 active; DT40 Tdp1-/- hTDP1 cells, no CPT, ATP luminescence, 48 h; AID 686978, 2013; also: potency is read from the fitted curve at half-maximal effect; nearly all actives have a fitted effect of over 55% in size
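Cells were dispensed at 400 per well, compounds added by pin tool, plates incubated ≥48 hr at 37 °C, then CellTiter-Glo added for 30 min at room temperature before luminescence reading. Line: DT40 Tdp1-/- complemented with hTDP1; camptothecin omitted.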
Numbers without * were called inactive; ? = inconclusive; · = no result shown; [ ] = remark or other dose. Compounds with a hit are over-represented: about 19% of the library has one in this group of screens. Unless noted, calls follow the shape of the dose curve; as a rule, active = well fitted curve in the direction sought with a large enough effect; inconclusive = small, poorly fitted or top-dose-only effect, or another doubt; inactive = no such curve, though single readings can be large; an effect the other way counts as inactive or inconclusive. Unless noted, % is scaled to controls: 0 for no effect and ±100 for the full control effect.

SMILES | HT1080 IDH1KD tx | TDP1 cell CPT | HT1080NT lethal | uPA generation | IL-1B inflam inh | DT40 TDP1 no CPT
COCCCNC(=O)CC1C[C@H](C(=O)N2CCOCC2)[C@@]2(C)c3[nH]c4ccccc4c3CCN2C1=O (some centres undefined) | 8% | 12% | 1% | 22% | 6 | 0%
Cn1cccc1/C=C1/SC(=S)N(CC(=O)O)C1=O | 2% | 0% | -5% | -11% | -19 | -10%
COc1cccc(N2CCN(C(=O)c3ccc(CS(=O)Cc4ccccc4Cl)o3)CC2)c1 (centres undefined) | -12% | ? | -12% | -6% | -16 | ?
O=[N+]([O-])c1ccc(C(O)C(CO)NC(=S)Nc2ccccc2)cc1 (centres undefined) | -2% | 16µM* | -9% | 1% | -6 | ?
COc1cc(/C=C2/C(=O)NN(c3cccc(Cl)c3)C2=O)cc(OC)c1O | -1% | -25% | -2% | -6% | 7 | -20%
O=C(NCCc1ccccn1)C1CC12CCN(C(=O)c1ccccc1Cl)CC2 (centres undefined) | · | 3% | · | · | · | 6%
CCOC(=O)c1cccc(NC(=O)CCC(=O)N2CC(C)Oc3ccc(C)cc32)c1 (centres undefined) | · | 23µM* | · | · | · | ?
COc1cc(/C=C2\C(=O)ON=C2c2ccccc2)cc(Cl)c1O | ? | 16µM* | ? | 5% | -15 | 18µM*
Cc1ccc(Nc2nc(N)c([N+](=O)[O-])c(N3CCC(C)CC3)n2)cc1C | 3% | ? | 10% | 6% | -80* | ?
N=c1ccn(CC(=O)c2ccc(-c3ccccc3)cc2)cc1 | 16µM* | 4.6µM* | ? | ? | -69* | 2.9µM*
CN1CCN(c2nc(Nc3ccccc3)nc(N)c2[N+](=O)[O-])CC1 | -10% | -31% | -4% | -5% | -5 | ?
CC(C)(C)N(Cc1ccc2c(c1)OCO2)C(=O)/C=C\S(=O)c1ccccc1 (centres undefined) | 13µM* | 5.2µM* | -26% | -4% | -61* | 3.7µM*
CN(C)S(=O)(=O)N1CCC(n2c(C(F)(F)F)nc3cccnc32)CC1 | · | ? | · | · | · | -4%
Cc1ccccc1NS(=O)(=O)c1ccc(C(=O)NCC(C)(C)N2CCOCC2)cc1 | -10% | ? | -15% | -5% | 2 | ?
Nc1nc(SCc2ccccc2)sc1C(=O)N1CCCCC1 | -9% | ? | 4% | · | ? | ?
O=C1NC(=O)C(c2ccccc2)(c2ccc(Cl)cc2Cl)N1 (centres undefined) | -11% | -54% | -19% | 3% | -11 | ?
COc1cc2c(cc1NC(=O)CN(C)Cc1nc3ccccc3c(=O)[nH]1)oc1ccccc12 | -18% | 18µM* | -12% | -3% | -5 | 23µM*
CC(C)(C)NNC(=S)Nc1cccc(F)c1 | 5.8µM* | ? | 2.9µM* | -5% | · | 15µM*
O=C(CN1CCOCC1)N1c2ccccc2Sc2ccccc21 | 2% | -3% | -2% | -1% | 19 | 15%
